Assay [1] deals with Estrogen receptor beta (Homo sapiens) (UniProt Q92731). The assay is described as follows: qHTS assay to identify small molecule agonists of the estrogen receptor beta (ER-beta) signaling pathway (AID 1259377; active means well fitted activation curve with a large enough effect in the signal ratio in the repeat runs, not every such curve was filed as active; the % refers to the signal ratio). Summed up:
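Read-out: beta-lactamase FRET fluorescence. Cell line: ER-beta-UAS-bla HEK293T in 2% charcoal-stripped FBS. Exposure: 16 hr at 37C. Substrate step: 2 h at room temperature.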
Background: Quantitative high-throughput screening tests each substance at several concentrations.

Assay [2] has the same target. The assay can be described thus: qHTS assay to identify small molecule antagonists of the estrogen receptor beta (ER-beta) signaling pathway (AID 1259378; active means well fitted inhibition curve with a large enough effect in the signal ratio in the repeat runs, not every such curve was filed as active; the % refers to the signal ratio). A digest of the protocol:
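Antagonist mode: compounds added to beta-lactamase reporter HEK293T ER-beta-UAS cells stimulated with E2 (1nM final), 16 hr at 37C. LiveBLAzer B/G FRET substrate, 2 hours room temperature, fluorescence read-out.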

A short description of assay [3]: qHTS assay to identify small molecule agonists of the androgen receptor (AR) signaling pathway in the presence of an antagonist - cell viability counter screen (AID 1259379). Further: nearly all actives have a fitted effect of over 25% in size. Further: potency means the concentration at half of the fitted maximal effect. A digest of the protocol:
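Nilutamide-containing (3.0uM final) MDA-kb2 cultures, 3,000 cells/well, were treated with compounds across 15 concentrations. After 16 hr at 37C with no CO2, cell viability was determined by CellTiter-Fluor fluorescence in the luciferase assay wells.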

Assay [4] can be described thus: qHTS assay to identify small molecule agonists of the estrogen receptor beta (ER-beta) signaling pathway - cell viability counter screen (AID 1259380). Further: nearly all actives have a fitted effect of over 30% in size. A digest of the protocol:
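Steps: plate ER-beta-UAS-bla HEK293T cells, rest 6 hr; add compounds in DMSO; incubate 16 hr at 37C, 5% CO2; add FRET substrate 2 hr; add CellTiter-Glo, wait 30 min at room temperature; read luminescence.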

A short description of assay [5]: qHTS assay to identify small molecule antagonists of the estrogen receptor beta (ER-beta) signaling pathway - cell viability counter screen (AID 1259382).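 Further: HEK293T cells carrying ER-beta-UAS-bla reporter stimulated with estradiol; series mostly up to about 92 µM; nearly all actives have a fitted effect of over 55% in size.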 A digest of the protocol:
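Viability is scored by CellTiter-Glo luminescence (30 min, room temperature) in ER-beta-UAS-bla HEK293T wells already read for reporter fluorescence. Compound exposure lasts 16 hr at 37C alongside 1nM 17-beta-estradiol in charcoal-stripped serum medium.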

Assay [6] is described as follows: qHTS assay to identify small molecule agonists of the estrogen receptor alpha (ER-alpha) signaling pathway in the presence of an antagonist - cell viability counter screen (AID 1259386).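 Further: cells exposed to compounds for 22 h at 37 °C before the viability read; nearly all actives have a fitted effect of over 30% in size.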 Further: potency means the concentration at half of the fitted maximal effect. Summed up:
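In this counter screen, compound effects on VM7Luc4E2 viability were tested in the presence of the antagonist ICI-182,780 at 10.0nM final. Compounds were dosed at 15 concentrations, exposure lasted 22hr, and the CellTiter-Fluor signal was read.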

The target in assay [7] is Androgen receptor (Homo sapiens) (UniProt P10275). The assay can be described thus: qHTS assay to identify small molecule agonists of the androgen receptor (AR) signaling pathway in the presence of an antagonist (AID 1259381; calls by dose curve; further: nearly all actives have a fitted effect of over 15% in size). Summed up: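 Reporter-gene luminescence from MDA-kb2 cells exposed 16hr at 37C (0% CO2) to 15-point compound titrations with 3.0uM final nilutamide as AR antagonist.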

The target of assay [8] is Estrogen receptor (Homo sapiens) (UniProt P03372). The assay is described as follows: qHTS assay to identify small molecule agonists of the estrogen receptor alpha (ER-alpha) signaling pathway in the presence of an antagonist (AID 1259383; calls by dose curve; further: top concentration of the series differs between compounds; nearly all actives have a fitted effect of over 15% in size). Summed up:
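Readout was ERE-driven luciferase luminescence in VM7Luc4E2 cells, which express full-length ER-alpha endogenously. Compounds were tested at 15 concentrations for 22hr alongside 10.0nM ICI-182,780 (final concentration).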

Assay [9] is described as follows: qHTS assay to identify small molecule agonists or antagonists of the thyroid stimulating hormone receptor (TSHR) signaling pathway - wild type cell line counter screen (AID 1259384; calls by dose curve). Summed up: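 Counter screen in untransfected Hek293: compounds (15-point titration, triplicate) plus phosphodiesterase inhibitor Ro20-1724 added after 18 h plating; 30 min RT. Intracellular cAMP via competitive d2/cryptate immunoassay, 1 h incubation.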

Assay [10] deals with Thyrotropin receptor (Homo sapiens) (UniProt P16473). The assay can be described thus: qHTS assay to identify small molecule antagonists of the thyroid stimulating hormone receptor (TSHR) signaling pathway (AID 1259385; calls by dose curve; further: nearly all actives have a fitted effect of over 20% in size). A digest of the protocol:
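Antagonist mode: compound-treated TSHR-expressing HEK293 cells were stimulated with 1.5 ng/mL TSH (final) in presence of Ro20-1724 for 30 min at RT. HTRF cAMP detection after 1 h; each compound tested at 15 concentrations, triplicate.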

SMILES strings stand for the structures. Inconclusive results are not listed. Active and inactive are the calls of the source. Unless noted, the call rests on the fitted dose curve; in most records, active means well fitted curve in the direction sought with a large enough effect in the repeat runs; inconclusive means weak or mixed curves; inactive means no such curve, though single readings can be large; an effect the other way counts as inactive or inconclusive.

Sequence of Thyrotropin receptor (Homo sapiens) (P16473 whole entry, looked up): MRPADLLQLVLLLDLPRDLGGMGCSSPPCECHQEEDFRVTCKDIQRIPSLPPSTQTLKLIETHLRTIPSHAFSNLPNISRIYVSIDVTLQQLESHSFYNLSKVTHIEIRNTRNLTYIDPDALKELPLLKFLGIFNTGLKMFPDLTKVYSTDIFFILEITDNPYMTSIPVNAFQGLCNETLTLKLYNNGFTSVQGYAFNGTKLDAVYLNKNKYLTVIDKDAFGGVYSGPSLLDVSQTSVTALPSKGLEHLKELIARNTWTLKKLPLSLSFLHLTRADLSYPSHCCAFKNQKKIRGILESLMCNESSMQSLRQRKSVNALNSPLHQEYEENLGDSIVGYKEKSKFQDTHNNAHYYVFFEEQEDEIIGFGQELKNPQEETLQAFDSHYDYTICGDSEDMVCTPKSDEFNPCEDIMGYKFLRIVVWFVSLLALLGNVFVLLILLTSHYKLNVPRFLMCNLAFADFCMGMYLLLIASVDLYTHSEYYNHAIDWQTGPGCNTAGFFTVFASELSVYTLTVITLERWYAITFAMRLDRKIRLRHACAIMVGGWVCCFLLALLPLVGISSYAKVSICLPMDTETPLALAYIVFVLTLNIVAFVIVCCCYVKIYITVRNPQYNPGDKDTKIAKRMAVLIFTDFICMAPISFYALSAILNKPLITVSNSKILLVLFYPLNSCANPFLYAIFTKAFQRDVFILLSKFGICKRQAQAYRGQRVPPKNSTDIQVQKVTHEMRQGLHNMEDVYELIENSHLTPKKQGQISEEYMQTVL
Sequence of Estrogen receptor (Homo sapiens) (P03372 whole entry, looked up): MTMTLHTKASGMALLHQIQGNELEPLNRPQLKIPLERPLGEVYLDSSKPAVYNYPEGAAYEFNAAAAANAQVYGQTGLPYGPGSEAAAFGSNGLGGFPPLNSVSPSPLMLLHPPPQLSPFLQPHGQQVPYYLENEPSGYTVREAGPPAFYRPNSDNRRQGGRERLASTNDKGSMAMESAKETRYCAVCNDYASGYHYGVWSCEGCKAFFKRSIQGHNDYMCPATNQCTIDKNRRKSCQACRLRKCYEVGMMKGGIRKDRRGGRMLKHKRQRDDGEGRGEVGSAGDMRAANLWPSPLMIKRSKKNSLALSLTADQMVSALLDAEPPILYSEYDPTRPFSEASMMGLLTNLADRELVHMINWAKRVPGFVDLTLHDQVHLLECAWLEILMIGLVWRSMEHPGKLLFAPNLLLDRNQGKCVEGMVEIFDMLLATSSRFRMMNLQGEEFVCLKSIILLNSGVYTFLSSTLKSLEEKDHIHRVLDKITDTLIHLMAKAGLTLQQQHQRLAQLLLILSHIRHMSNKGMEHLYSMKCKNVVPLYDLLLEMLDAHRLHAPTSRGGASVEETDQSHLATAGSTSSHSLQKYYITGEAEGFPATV
Sequence of Androgen receptor (Homo sapiens) (P10275 whole entry, looked up): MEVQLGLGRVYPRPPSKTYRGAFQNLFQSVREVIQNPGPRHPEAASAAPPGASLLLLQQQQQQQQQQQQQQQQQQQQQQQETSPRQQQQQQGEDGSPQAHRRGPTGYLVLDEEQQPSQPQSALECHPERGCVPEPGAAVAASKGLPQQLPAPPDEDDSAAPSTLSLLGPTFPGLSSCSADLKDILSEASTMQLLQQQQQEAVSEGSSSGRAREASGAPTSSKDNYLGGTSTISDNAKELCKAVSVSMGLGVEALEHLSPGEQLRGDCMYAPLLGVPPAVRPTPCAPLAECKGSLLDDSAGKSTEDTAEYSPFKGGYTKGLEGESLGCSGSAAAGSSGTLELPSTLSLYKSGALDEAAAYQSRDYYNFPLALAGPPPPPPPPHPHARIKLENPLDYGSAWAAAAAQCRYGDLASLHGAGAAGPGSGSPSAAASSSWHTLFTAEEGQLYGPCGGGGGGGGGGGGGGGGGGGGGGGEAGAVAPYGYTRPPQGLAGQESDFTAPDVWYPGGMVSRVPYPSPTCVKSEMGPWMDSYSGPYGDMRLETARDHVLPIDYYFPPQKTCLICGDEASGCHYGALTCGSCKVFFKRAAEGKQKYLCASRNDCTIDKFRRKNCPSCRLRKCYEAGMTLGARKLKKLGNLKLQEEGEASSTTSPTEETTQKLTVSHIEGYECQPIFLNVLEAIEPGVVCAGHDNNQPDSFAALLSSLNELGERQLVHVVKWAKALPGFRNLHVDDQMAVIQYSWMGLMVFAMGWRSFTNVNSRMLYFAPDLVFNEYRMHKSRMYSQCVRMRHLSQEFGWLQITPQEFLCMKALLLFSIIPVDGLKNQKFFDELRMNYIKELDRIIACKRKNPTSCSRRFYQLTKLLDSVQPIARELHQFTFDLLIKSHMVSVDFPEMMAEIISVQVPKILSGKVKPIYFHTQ
Sequence of Estrogen receptor beta (Homo sapiens) (Q92731 whole entry, looked up): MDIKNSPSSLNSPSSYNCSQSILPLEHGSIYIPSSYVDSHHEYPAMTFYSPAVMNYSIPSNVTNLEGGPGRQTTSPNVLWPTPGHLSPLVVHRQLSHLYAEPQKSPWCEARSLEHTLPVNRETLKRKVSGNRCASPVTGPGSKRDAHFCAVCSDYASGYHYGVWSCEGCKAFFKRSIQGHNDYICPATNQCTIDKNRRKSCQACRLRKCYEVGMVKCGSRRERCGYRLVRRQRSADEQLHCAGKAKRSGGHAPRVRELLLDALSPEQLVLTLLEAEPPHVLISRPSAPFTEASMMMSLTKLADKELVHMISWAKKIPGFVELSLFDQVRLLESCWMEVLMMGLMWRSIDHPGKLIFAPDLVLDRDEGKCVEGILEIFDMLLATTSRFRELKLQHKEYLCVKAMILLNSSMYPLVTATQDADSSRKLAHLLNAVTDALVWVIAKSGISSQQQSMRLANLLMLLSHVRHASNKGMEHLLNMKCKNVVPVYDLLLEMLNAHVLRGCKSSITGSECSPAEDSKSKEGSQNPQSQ

As to `CCCOC(OCCC)OCCC`, the Potency result in assay [1], in assay [3], in assay [4] and in [6] was “inactive” each time. The molecule was classed as inactive in [2] and in assay [5].

Turning to `CC(CO)c1ccccc1` (configuration not stated), the result in assay [2], in assay [5], in assay [8] and in assay [9] was inactive. Further, the Potency result in assay [3], in assay [4], in assay [7] and in [6] was “inactive” each time.

`O=C(CCNNC(=O)c1ccncc1)NCc1ccccc1`: the Potency entry in assay [3], in assay [4] and in [6] was “inactive” each time. Also, the outcome in assay [5], in assay [8], in assay [9] and in [10] was inactive.

`CN(C)CCOCCO`: the Potency entry in assay [3], in assay [4] and in assay [6] was “inactive” throughout. Besides, the molecule was classed as inactive in assay [5], in [8] and in assay [9].

On to `CCCCCCN`, for which the Potency entry in assay [3], in assay [4] and in assay [6] was “inactive” throughout. The result in assay [5], in [8], in [9] and in [10] was inactive.

Consider `CCOC(=O)c1ncn2c1CN(C)C(=O)c1cc(F)ccc1-2`, for which the Potency entry in [3], in assay [4], in assay [7] and in [6] was “inactive” throughout. For the same molecule, the molecule was classed as inactive in assay [5], in [8], in assay [9] and in assay [10].

Turning to `Nc1ccc([N+](=O)[O-])c(N)c1`, the Potency in [3] and in assay [6] was 29.9 µM (active) throughout. In addition, the Potency entry in [4] is “inactive”. Besides, the result in assay [5], in assay [8], in assay [9] and in assay [10] was inactive.

In the case of `CC(CC=O)CCCC(C)(C)O` (configuration not stated), the Potency result in assay [3], in assay [4], in assay [7] and in [6] was “inactive” throughout. Further, the molecule was called inactive in assay [5], in assay [8], in assay [9] and in assay [10].

The values above are taken from PubChem BioAssay (Tox21).
